{"source": "ChEMBL document CHEMBL1961873", "about": "“Compounds: GSK PKIS; Assays: Nanosyn kinase panel” (2012)", "key": {"[1]": {"biological_target": "T1, Inhibitor of nuclear factor kappa-B kinase subunit epsilon (Homo sapiens) (UniProt Q14164)", "T1 sequence (whole entry)": "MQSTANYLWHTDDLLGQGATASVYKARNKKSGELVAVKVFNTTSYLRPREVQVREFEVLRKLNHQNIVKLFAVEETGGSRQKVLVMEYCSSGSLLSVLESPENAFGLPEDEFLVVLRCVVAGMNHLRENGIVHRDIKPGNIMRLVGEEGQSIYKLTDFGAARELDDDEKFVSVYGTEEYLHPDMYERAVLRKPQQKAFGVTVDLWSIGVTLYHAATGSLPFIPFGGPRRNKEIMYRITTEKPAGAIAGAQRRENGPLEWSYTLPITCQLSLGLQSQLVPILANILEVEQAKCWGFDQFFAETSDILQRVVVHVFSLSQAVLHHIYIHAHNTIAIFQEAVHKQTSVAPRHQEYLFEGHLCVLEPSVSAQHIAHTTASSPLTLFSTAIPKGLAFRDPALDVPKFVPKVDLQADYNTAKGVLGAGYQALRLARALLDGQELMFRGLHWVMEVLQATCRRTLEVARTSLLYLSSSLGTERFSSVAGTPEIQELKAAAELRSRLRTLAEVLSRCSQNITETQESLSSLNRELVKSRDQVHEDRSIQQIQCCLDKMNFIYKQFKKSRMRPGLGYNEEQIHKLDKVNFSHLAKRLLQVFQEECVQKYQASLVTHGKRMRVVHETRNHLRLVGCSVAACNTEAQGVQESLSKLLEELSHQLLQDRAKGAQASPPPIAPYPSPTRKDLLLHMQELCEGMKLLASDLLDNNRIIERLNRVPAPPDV", "details": "at 1 µM"}, "[2]": {"biological_target": "T2, Serine/threonine-protein kinase Nek1 (Homo sapiens) (UniProt Q96PY6)", "T2 sequence (whole entry)": "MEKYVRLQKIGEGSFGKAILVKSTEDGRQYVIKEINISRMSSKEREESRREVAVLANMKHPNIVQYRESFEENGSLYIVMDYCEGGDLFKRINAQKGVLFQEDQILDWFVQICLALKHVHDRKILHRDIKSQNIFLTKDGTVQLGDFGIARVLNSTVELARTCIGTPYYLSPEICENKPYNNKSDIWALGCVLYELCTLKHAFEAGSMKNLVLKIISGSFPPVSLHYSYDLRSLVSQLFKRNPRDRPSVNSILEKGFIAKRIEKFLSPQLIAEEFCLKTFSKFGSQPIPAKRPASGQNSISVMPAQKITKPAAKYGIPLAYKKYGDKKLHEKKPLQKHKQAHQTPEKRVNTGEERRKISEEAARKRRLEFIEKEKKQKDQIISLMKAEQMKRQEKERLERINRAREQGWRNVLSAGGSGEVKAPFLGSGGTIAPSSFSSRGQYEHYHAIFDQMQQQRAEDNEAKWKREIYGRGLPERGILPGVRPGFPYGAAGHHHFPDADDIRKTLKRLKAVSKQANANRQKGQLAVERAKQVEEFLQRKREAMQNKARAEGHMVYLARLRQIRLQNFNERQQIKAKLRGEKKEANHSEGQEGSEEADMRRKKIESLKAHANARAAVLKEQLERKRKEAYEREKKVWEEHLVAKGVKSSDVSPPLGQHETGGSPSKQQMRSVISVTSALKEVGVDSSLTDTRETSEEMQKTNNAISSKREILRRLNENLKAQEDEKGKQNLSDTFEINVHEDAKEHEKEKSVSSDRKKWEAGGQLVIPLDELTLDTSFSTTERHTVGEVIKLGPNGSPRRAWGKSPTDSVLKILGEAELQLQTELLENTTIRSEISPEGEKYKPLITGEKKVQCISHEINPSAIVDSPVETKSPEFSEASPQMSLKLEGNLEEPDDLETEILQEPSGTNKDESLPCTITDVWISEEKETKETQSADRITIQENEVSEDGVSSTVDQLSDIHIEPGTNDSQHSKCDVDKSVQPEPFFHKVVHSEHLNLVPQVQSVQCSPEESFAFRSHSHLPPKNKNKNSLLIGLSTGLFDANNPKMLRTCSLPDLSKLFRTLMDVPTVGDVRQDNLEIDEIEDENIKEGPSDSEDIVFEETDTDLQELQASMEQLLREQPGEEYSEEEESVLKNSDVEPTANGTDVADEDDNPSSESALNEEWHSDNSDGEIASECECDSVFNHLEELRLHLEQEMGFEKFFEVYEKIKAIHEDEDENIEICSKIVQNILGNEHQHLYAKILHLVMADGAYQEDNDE", "details": "at 0.1 µM"}, "[3]": {"biological_target": "T2, Serine/threonine-protein kinase Nek1 (Homo sapiens)", "details": "at 1 µM"}, "[4]": {"biological_target": "T3, Serine/threonine-protein kinase Nek2 (Homo sapiens) (UniProt P51955)", "T3 sequence (whole entry)": "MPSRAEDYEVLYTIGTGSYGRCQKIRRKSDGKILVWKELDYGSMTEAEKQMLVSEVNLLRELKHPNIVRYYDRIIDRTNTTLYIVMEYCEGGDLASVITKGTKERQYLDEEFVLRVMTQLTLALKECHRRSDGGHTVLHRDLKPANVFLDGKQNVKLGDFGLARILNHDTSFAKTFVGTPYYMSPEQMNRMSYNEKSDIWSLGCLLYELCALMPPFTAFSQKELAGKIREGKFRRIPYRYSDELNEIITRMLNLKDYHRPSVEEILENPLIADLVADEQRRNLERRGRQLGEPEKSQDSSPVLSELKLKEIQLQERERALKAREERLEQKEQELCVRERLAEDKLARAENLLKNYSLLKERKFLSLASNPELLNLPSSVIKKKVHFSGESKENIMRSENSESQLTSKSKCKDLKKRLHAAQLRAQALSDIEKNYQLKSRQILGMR", "details": "at 0.1 µM"}, "[5]": {"biological_target": "T3, Serine/threonine-protein kinase Nek2 (Homo sapiens)", "details": "at 1 µM"}, "[6]": {"biological_target": "Serine/threonine-protein kinase Nek6 (Homo sapiens) (UniProt Q9HC98)", "sequence (Q9HC98 whole entry)": "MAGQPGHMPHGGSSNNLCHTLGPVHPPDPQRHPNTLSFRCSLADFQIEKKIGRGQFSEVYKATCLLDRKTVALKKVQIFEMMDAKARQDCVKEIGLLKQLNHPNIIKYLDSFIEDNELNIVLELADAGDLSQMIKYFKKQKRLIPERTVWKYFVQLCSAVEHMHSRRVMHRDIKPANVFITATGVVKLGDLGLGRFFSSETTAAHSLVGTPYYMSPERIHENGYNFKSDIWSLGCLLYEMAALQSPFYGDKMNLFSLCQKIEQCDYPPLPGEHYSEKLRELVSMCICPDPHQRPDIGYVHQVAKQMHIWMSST", "details": "at 0.1 µM"}, "[7]": {"biological_target": "Serine/threonine-protein kinase Nek6 (Homo sapiens) (UniProt Q9HC98)", "details": "at 1 µM"}, "[8]": {"biological_target": "Serine/threonine-protein kinase Nek7 (Homo sapiens) (UniProt Q8TDX7)", "sequence (Q8TDX7 whole entry, looked up)": "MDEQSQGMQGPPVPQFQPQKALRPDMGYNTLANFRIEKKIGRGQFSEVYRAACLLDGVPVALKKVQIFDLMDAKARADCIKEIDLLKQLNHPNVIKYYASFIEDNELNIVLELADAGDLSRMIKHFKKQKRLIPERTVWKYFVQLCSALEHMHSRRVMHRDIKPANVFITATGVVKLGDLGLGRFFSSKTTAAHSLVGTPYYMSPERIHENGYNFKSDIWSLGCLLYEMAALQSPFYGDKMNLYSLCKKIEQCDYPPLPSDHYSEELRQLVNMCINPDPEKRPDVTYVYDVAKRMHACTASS", "details": "at 0.1 µM"}, "[9]": {"biological_target": "Serine/threonine-protein kinase Nek7 (Homo sapiens) (UniProt Q8TDX7)", "details": "at 1 µM"}, "[10]": {"biological_target": "T4, Serine/threonine-protein kinase Nek9 (Homo sapiens) (UniProt Q8TD19)", "T4 sequence (whole entry)": "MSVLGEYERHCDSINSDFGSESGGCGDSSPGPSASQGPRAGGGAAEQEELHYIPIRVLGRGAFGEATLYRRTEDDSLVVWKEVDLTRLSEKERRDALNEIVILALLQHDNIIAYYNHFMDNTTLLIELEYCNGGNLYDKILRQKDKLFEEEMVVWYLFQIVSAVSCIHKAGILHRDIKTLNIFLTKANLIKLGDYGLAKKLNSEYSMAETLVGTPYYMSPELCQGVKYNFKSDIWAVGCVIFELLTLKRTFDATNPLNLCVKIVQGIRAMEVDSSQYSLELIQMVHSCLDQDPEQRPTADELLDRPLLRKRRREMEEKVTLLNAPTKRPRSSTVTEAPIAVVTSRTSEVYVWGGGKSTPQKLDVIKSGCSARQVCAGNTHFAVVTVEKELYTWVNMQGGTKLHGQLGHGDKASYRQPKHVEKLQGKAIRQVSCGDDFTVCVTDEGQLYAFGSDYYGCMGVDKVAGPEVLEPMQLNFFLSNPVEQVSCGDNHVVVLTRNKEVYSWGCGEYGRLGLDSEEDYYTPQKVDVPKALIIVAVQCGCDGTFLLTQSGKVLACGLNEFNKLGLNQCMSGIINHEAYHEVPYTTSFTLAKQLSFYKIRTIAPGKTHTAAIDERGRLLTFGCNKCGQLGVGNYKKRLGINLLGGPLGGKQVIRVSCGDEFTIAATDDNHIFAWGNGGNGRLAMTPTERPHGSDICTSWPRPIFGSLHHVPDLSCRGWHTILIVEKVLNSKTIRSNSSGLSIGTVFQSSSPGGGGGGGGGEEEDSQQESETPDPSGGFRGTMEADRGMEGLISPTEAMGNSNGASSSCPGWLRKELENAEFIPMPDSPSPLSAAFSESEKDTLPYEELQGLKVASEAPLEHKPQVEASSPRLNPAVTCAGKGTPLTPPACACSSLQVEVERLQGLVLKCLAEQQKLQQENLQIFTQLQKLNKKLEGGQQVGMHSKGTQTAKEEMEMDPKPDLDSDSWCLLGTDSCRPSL", "details": "at 0.1 µM"}}, "data": [{"smiles": "CCn1c(-c2nonc2N)nc2cncc(C(=O)N3CCNCC3)c21", "values": [{"measurement": "inhibition", "setting": "[1]", "value": 7.71, "unit": "%"}, {"measurement": "inhibition", "setting": "[2]", "value": 4.64, "unit": "%"}, {"measurement": "inhibition", "setting": "[3]", "value": 3.76, "unit": "%"}, {"measurement": "inhibition", "setting": "[4]", "value": 3.46, "unit": "%"}, {"measurement": "inhibition", "setting": "[5]", "value": 5.88, "unit": "%"}, {"measurement": "inhibition", "setting": "[6]", "value": 1.92, "unit": "%"}, {"measurement": "inhibition", "setting": "[7]", "value": 3.67, "unit": "%"}, {"measurement": "inhibition", "setting": "[8]", "value": 2.41, "unit": "%"}, {"measurement": "inhibition", "setting": "[9]", "value": 10.8, "unit": "%"}, {"measurement": "inhibition", "setting": "[10]", "value": 6, "unit": "%"}]}]}
